Screening data (PubChem BioAssay)
A selection: hits, their analogues and other compounds. The true share with any hit is near 2.2%.
V-ATPase pHluor: alters yeast V-ATPase proton transport. S. cerevisiae, pHLuorin cytosolic pH fluorescence. response, % at 10 µM. 350,000 compounds, 0.37% hits; in the data active = response mostly above about 7.3%, no sharp cut-off; inactive = mostly below about 5.4%; note: actives read high
m5-HT2A agonist: mouse HTR2A agonism via beta-arrestin recruitment. P35363. CHO-K1 mHTR2A beta-arrestin complementation, luminescence; percent of 30 µM serotonin response. activation, % at 7.6 µM. AID 624169. 360,000 compounds, 0.66% hits;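 active = activation above a run cutoff, the mean activation of all tested compounds plus 3 SD, cut at about 14% in these data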;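 note: 0% = plate median of compound wells and 100% = 30 µM serotonin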
Target sequence (P35363 whole entry, looked up): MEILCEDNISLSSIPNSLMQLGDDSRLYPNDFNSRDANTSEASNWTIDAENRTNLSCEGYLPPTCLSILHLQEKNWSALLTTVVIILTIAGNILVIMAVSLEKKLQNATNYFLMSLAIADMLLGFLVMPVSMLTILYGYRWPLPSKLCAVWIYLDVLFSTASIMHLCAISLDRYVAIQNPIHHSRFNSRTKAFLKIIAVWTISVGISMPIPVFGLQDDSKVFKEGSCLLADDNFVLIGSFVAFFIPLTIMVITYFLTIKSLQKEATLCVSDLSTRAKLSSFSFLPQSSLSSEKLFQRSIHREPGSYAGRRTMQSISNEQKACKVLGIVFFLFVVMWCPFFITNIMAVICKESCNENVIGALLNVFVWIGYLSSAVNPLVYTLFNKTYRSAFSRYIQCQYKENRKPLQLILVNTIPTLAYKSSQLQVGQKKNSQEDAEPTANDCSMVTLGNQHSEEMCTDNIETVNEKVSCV
VLA-4 inh: inhibition in a human VLA-4 binding assay; P13612; VLA-4 expressing cells, ligand binding flow cytometry; inhibition, % (about 7 µM as worked out from the volumes in the protocol); 330,000 compounds, 0.2% hits; AID 2557; in the data active = inhibition above about 50%
Granule exo inh: lytic granule exocytosis inhibition; TALL-104 LAMP-1 surface exposure, flow cytometry; cells stimulated with thapsigargin and PMA; inhibition, % at 10 µM; 360,000 compounds, 0.66% hits; AID 651702;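 active = inhibition above about 55%, limit read from the data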
MEX-5 binding: C. elegans MEX-5 TCR-2 RNA binding activity | Q9XUB2 | MEX-5/FITC-TCR2 RNA binding, fluorescence polarization; stronger effect = lower value | activity score (negative = inhibition of binding), % at 10 µM | 300,000 compounds, 0.38% hits;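 active = inhibition past about -25% in most replicates, and total fluorescence under double the plate's negative control median, limit read from the data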;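 note: 0% = DMSO and -100% = 5 µM competing unlabeled TCR2 RNA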
GASC-1 inh: inhibitors of human GASC-1 (JMJD2C) demethylase; Q9H3R0; GST-JMJD2C(1-420) H3K9me3 demethylation, DELFIA europium; inhibition, % at 2.35 µM; 330,000 compounds, 0.069% hits; AID 2099;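 active = more than half of a compound's replicate wells show inhibition beyond 50%, single wells judged on their own value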;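 note: signal counts dimethyl H3K9 product captured on neutravidin plate; 0% = median of DMSO wells and 100% = 0.3 times that DMSO median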
VLA-4 mod pick: human VLA-4 allosteric modulation in cherry picked compounds; shares compounds with VLA-4 inh; U937 cells, HUTS-21 LIBS mAb binding, flow cytometry; LDV ligand present at threefold Kd; inhibition, % at 6.7 µM; 1,300 compounds, 2% hits; AID 2813; in the data active = inhibition above about 40%;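 note: 0% = ligand without compound and 100% = no ligand background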
Active calls of the source: *; . = not tested or not shown.

SMILES | V-ATPase pHluor | m5-HT2A agonist | VLA-4 inh | Granule exo inh | MEX-5 binding | GASC-1 inh | VLA-4 mod pick
CCn1c(-c2ccc(-c3ccccc3)cc2)c[nH]c1=S | 0.9 | -7.0 | 92.6* | -0.2 | -0.3 | 3.1 | 9.0
O=C(NCC1CCCO1)c1nn2c(C(F)(F)F)cc(-c3ccco3)nc2c1Cl (centres undefined) | -0.5 | -0.5 | 20.7 | 6.0 | -3.8 | 5.6 | .
COc1ccc(OCC(O)CNC(=O)Nc2ccc(C(C)(C)C)cc2)cc1 (centres undefined) | -2.1 | 0.4 | 8.4 | 10.9 | 0.3 | 8.7 | .
COc1ccc([C@@H]2CC=C(C(=O)O)[C@H](c3ccc(Br)cc3)N2S(=O)(=O)c2ccc(C)cc2)cc1OC | -0.2 | 2.1 | -15.1 | -6.9 | . | -5.7 | .
C#CCOCCOCCOCCNc1nc(N2CCN(C(=O)Cn3cc(CC(C)O)nn3)CC2)nc(N2CCN(C(=O)[C@H](C)n3cc(CCC(=O)O)nn3)CC2)n1 (some centres undefined) | -7.4 | -1.1 | . | 0.2 | . | . | .
O=C(COC(=O)c1ccccc1Cl)NC1CCCCCC1 | 5.5 | -0.8 | -5.8 | -2.3 | . | -1.7 | -4.9
Clc1ccc2c(N/N=C/c3ccc(Br)cc3)ccnc2c1 | 1.1 | -6.2 | 50.8* | 36.9 | 1.2 | -78.9 | 12.3
CC(=O)c1ccccc1NS(=O)(=O)c1ccccc1Cl | 0.5 | -3.6 | -3.2 | -1.9 | -0.8 | 8.6 | 4.4
Nc1ccccc1S(=O)(=O)NC1=NCCCCC1 | 0.3 | 5.0 | -9.7 | -0.6 | 0.2 | 7.5 | .
CCOc1c(C)cnc2c1c(=O)n(CC(=O)NCC1CCCO1)c(=O)n2C (centres undefined) | -5.8 | 4.3 | 16.7 | 5.2 | 0.1 | 9.8 | .
Cc1ccc2c(c1)N(CC(=O)NCC(C)c1ccccc1)C(=O)c1cccnc1O2 (centres undefined) | -2.1 | -2.6 | 53.4* | 0.8 | 1.3 | -0.2 | 2.6
CCCNc1ncc2c(=O)[nH][nH]c(=O)c2n1 | -0.3 | -3.2 | . | -0.8 | . | . | .
COC(=O)[C@]12CCCCC=C1N(Cc1ccccc1)C(=O)[C@H](CC(=O)NCCC(C)C)C2 | . | -1.6 | . | -0.7 | . | . | .
COc1ccc(C(=O)C2CCCN(C3Cc4ccccc4C3)C2)c(OC)c1 (centres undefined) | -1.1 | -8.2 | 15.9 | 5.1 | 2.3 | -4.2 | .
CN(CCc1ccccc1)C(=O)c1cccc(NC(=O)Cc2cccc(NC(=O)C3CCN(C(=O)C4CCC4)CC3)c2)c1 | 2.4 | 7.0 | . | 10.5 | . | . | .
COc1cc(-c2cc(C(=O)N3CCN(c4ccccn4)CC3)c3ccccc3n2)cc(OC)c1OC | -0.2 | 7.1 | -6.1 | 4.1 | 1.0 | 136.8 | -5.5
COc1ccc(NC(=O)c2cc([N+](=O)[O-])ccc2N2CCCC2)cc1 | -1.4 | 0.8 | 0.4 | -2.0 | 3.1 | -0.4 | .
CCCOc1c(OC)cccc1C1CC(=O)Nc2cc3c(cc21)OCCO3 (centres undefined) | 2.2 | 4.6 | 10.1 | -0.6 | 1.3 | 1.7 | 4.7
CC(OC(=O)CN1C(=O)NC2(CCCC2)C1=O)c1ccc(F)cc1 (centres undefined) | -0.9 | 8.7 | 7.4 | 0.2 | . | 3.7 | .
O=C(CCCc1c[nH]c2ccccc12)NCc1ccccc1F | 1.5 | -1.7 | 8.5 | -3.9 | 2.0 | 2.5 | .
COC(=O)c1sccc1NC(=O)Nc1ccccc1C | -2.1 | -2.8 | -33.8 | 0.8 | . | -14.4 | 0.7
CCN(CC)S(=O)(=O)c1cccc(NC(=O)c2cc(-c3cccs3)nn2-c2ccccc2)c1 | 1.6 | 1.4 | -10.7 | -7.4 | 1.4 | -0.2 | .
COc1ccc(OC)c2sc(NC(=O)c3cccc(N4C(=O)CCC4=O)c3)nc12 | -1.9 | 0.8 | 64.6* | 0.6 | -0.9 | 8.6 | 4.0
Cc1cccc(C)c1-n1nnnc1C1(C)CCC(=O)N1Cc1cccs1 (centres undefined) | . | -1.2 | . | -7.5 | . | . | .
COc1ccc(OC)c(NC(=O)c2cc(S(=O)(=O)NCc3ccco3)ccc2F)c1 | 4.1 | 0.5 | 4.5 | 3.6 | 2.4 | 6.4 | .
O=C(NC1CCCCC1)C1c2ccccc2OCC(=O)N1CC(F)(F)F (centres undefined) | . | -2.7 | . | -3.2 | . | . | .
COc1cccc(NC(=O)CSc2nc3c(sc4ccccc43)c(=O)n2CCN(C)C)c1 | 3.4 | 2.2 | 9.8 | 54.7 | 1.6 | 10.5 | .
Cc1cc(C)c(C)c(OCCN2CC(C)OC(C)C2)c1 (centres undefined) | 1.3 | -8.6 | 4.9 | -4.7 | -1.3 | 11.4 | .
CCN(CC)C(=O)Cn1c(=O)oc2ccccc21 | 1.9 | -2.0 | 6.3 | 6.3 | 1.1 | 1.9 | -13.2
